# A selection: hits, their analogues and other compounds. The true share with any hit is near 3.2%.
# NCF1 inh – p47phox (human) inhibition; p47phox/p22phox peptide binding, fluorescence polarization, 2 h; inhibition, % at 24.7 µM; hit rate 0.53% among 220,000; AID 1274;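 active = inhibition above about 30%, limit read from the data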;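 also: 0% = p47phox with labelled peptide and 100% = labelled peptide alone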
# 14-3-3 Bad inh – disrupts binding of bovine 14-3-3 zeta to phospho-Bad peptide; TR-FRET 14-3-3zeta/Dy647-pBad peptide displacement, 1 h; inhibition, % at 21.7 µM; hit rate 0.71% among 220,000;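 active = inhibition above about 70%, limit read from the data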;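 also: 0% = full 14-3-3 plus peptide FRET controls and 100% = background without 14-3-3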
# Target sequence (P63103 whole entry, looked up): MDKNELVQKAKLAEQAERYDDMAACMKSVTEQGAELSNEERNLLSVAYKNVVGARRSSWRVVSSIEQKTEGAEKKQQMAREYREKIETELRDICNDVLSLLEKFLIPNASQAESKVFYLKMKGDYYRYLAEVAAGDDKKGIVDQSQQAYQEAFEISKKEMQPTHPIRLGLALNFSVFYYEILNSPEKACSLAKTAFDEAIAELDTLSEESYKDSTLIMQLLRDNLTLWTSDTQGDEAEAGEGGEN
# Mcl1-Noxa inh – disrupts binding of human Mcl-1 to Noxa peptide | Q07820 | TR-FRET Mcl-1/Noxa peptide binding, 2 h | inhibition, % at 21.7 µM | hit rate 1.5% among 220,000;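 active = compounds that cut the protein-peptide binding signal by more than 50% relative to plate controls in a single-dose test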;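 also: His-tagged Mcl-1 with rhodamine Noxa BH3 peptide and terbium anti-His antibody; 0% = Mcl-1 plus Noxa peptide wells and 100% = peptide-only wells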
# Mcl1-Bid inh – disrupts binding of human Mcl-1 to Bid peptide. Q07820. inhibition, % at 21.7 µM. hit rate 0.97% among 220,000. TR-FRET Mcl-1/Bid-Dy647 peptide binding, 1536-well. AID 1021;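 active = compounds that cut the binding signal by more than half at the single screening dose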;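 also: His-tagged Mcl-1 with europium anti-His antibody binding Bid BH3 peptide; 0% = Mcl-1 plus peptide wells and 100% = peptide-only wells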
# Mcl-1 Bim block – human Bim-Mcl-1 interaction inhibition. Q07820. Bead-based flow cytometry, Bim peptide-Mcl-1 binding. inhibition, % at 10 µM. hit rate 0.1% among 190,000. AID 1009; in the data active = inhibition above about 40%;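 also: 0% = no compound tracer wells and 100% = peptide blocker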
# An asterisk follows results filed as active; x = no result given; [ ] = dose if it differs, or a comment.
SMILES,NCF1 inh,14-3-3 Bad inh,Mcl1-Noxa inh,Mcl1-Bid inh,Mcl-1 Bim block
O=C(O)CNc1nc(-c2ccccc2)nc2ccccc12,-1.8,-2.4,-0.4,1.0,0.0
Oc1ccc(N2CCN(c3ncnc4sc5c(c34)CCC5)CC2)cc1,7.6,12.7,73.6*,-7.8,1.0
Cc1ccccc1N/C(=C(/C(Cl)=C(Cl)Cl)[N+](=O)[O-])n1nnc2ccccc21,1.8,53.8,38.2,53.9*,0.0
Cc1ccc(/C=[N+](/C)[O-])cc1,9.5,-4.3,-3.2,-5.3,-1.0
c1ccc(C2CCC(N3CCNCC3)CC2)cc1 (centres undefined),8.7,38.1,30.7,18.8,-3.0
CC(C)c1ccc(NC(=O)NN2CCOCC2)cc1,-10.5,10.2,-0.8,-21.7,-1.0
O=C(Cc1sc(-c2ccccc2Cl)nc1-c1ccccc1)Nc1ccccc1,-7.6,-16.0,-29.0,83.5*,6.0
O=C1Nc2ccc(Cl)cc2C12Nc1ccccc1-c1nnc(SCc3ccccc3F)nc1O2 (centres undefined),-45.0,5.5,28.6,3.9,-6.0
CCn1c(CSc2nc3ccccc3[nH]2)nc2cc(C(=O)O)ccc21,13.1,35.0,14.9,-16.0,0.0
CCOc1ccc(CC(=O)N2CCN=C2SC)cc1,-8.2,-8.6,5.9,-26.4,1.0
CC1(C)CC(=O)c2sc(NS(=O)(=O)c3ccccc3)nc2C1,-10.9,1.9,19.7,-4.1,1.0
CC(C)OCCCNC(=O)C(NS(=O)(=O)c1ccc2c(c1)c(=O)n(C)c(=O)n2C)c1ccccc1 (centres undefined),-7.5,-12.5,16.7,0.5,0.0
NC1=NC[C@H](Cc2ccc(O)cc2)N1CCc1cccc2ccccc12,62.6*,3.6,37.7,-3.2,x
CCOC(=O)c1c(NC(C)=O)sc2c(O)cccc12,6.4,-3.9,36.9,-51.6,0.0
CCCOc1ccc(Cc2nn3c(=O)/c(=C/c4ccco4)sc3nc2=O)cc1,-37.2,0.9,74.5*,-0.1,-4.0
C=CCc1cccc(/C=N/NC(=O)CNc2ccccc2)c1O,6.0,1.1,1.6,-12.4,0.0
O=C(/C=C/c1cccnc1)c1ccccc1O,-18.2,8.7,1.1,-23.1,x
CCOC(=O)C(CC)Sc1ccc2nnc(CCNS(=O)(=O)c3ccccc3)n2n1 (centres undefined),x,2.1,-19.8,-0.1,0.0
O=C(CCc1ccc(O)c(O)c1)NNC(=S)Nc1ccc(Br)cc1Cl,2.5,-17.4,-23.5,-72.4,0.0
CC(C)(C)c1nc2ccccc2c2nnc(SCC(=O)Nc3nc4ccccc4s3)n12,5.4,63.1,25.8,70.6*,2.0
OC(COCc1ccccc1)CN1CCN(Cc2ccc3c(c2)OCO3)CC1 (centres undefined),-17.4,12.5,55.1*,8.7,-1.0
CCOC(=O)c1cc2c(=O)n3ccccc3nc2n(Cc2ccco2)c1=NC(=O)c1cccnc1,-8.7,-4.6,50.8*,-71.1,3.0
CCCNS(=O)(=O)c1cc(Cl)ccc1OC,-3.2,-1.7,-10.6,-6.1,2.0
Cc1cccc(C(=O)N2CCC(c3nc(-c4ccc(S(=O)(=O)N5CCOCC5)cc4)no3)CC2)c1,x,x,x,x,47.0*
Cc1ccc(C)c(NC(=O)Cn2cnc3c(oc4ccccc43)c2=O)c1,-12.1,-7.1,-10.8,-16.9,0.0
SMILES,NCF1 inh,14-3-3 Bad inh,Mcl1-Noxa inh,Mcl1-Bid inh,Mcl-1 Bim block
Cc1ccc(Cl)cc1NC(=O)COC(=O)c1ccc(COc2ccc3c(C)cc(=O)oc3c2)cc1,-11.6,78.1*,-0.8,57.1*,-2.0
CN(C)CCNC(NC(=O)c1cccs1)C(Cl)(Cl)Cl (centres undefined),-3.9,2.8,11.5,7.6,0.0
CC1(C)CC(=O)C(C(c2cccnc2)C2C(=O)CC(C)(C)CC2=O)C(=O)C1,-5.9,-7.8,-4.6,69.4*,-30.0
OCCNC(=S)c1ccccc1,-21.1,-0.1,-4.1,-14.5,x
Cc1cc(Cl)ccc1-n1c(-c2cccnc2)n[nH]c1=S,-2.5,-7.1,59.3*,-92.6,x
O=S(=O)(c1ccc(NC(=S)NCc2cccnc2)cc1)N1CCCCC1,1.0,-3.1,19.8,96.1*,x
Cc1nnc(SCC(=O)NNC(=O)c2ccc(Br)cc2)n1C,-14.2,-2.3,-15.2,-1.8,0.0
COC(=O)CSc1nc(N)c(C#N)c(-c2ccc(O)cc2)c1C#N,-4.4,36.7,39.0,57.2*,x
COc1ccc(CNC(=O)COC(=O)CC2CCCC2)cc1,-5.5,-13.8,-5.1,-16.2,-4.0
